# Values joined by “and” are separate entries in the source; they are usually repeats but may differ in a detail not shown here. Identical values can stand only once. In all, about 5,500 compounds went through this assay and about 2,000 (36%) were called active. Inconclusive results (about 18%) are left out. Some of the results follow. A number with no mark means an inactive call. Cut-off read from the data, not from the text of the source: active = normalized growth mostly below about 0.91 (no sharp cut-off); inconclusive = no clear call, values can overlap the other calls; inactive = mostly above about 0.92.
# Assay: chemical genetic growth profiling, strain panel (AID 1159580);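 note: tested at 20 µM; growth read once vehicle control cultures reached saturation at 30 °C; 1 = growth at the plate median or of vehicle wells; lower values mean less growth of the strain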
# Settings: S. cerevisiae deletion strains, growth OD
smiles,measurement,setting,value
C#C[C@]1(O)CCC2C3CCC4=CC(=O)CC[C@@H]4C3CC[C@@]21CC (some centres undefined),normalized growth,"locus YAL021C, strain ccr4, active compounds read low",0.986
same,normalized growth,"locus YAL026C, strain drs2, active compounds read low",0.972
same,normalized growth,"locus YAL030W, strain snc1, active compounds read low",1
same,normalized growth,"locus YBL061C, strain skt5, active compounds read low",0.987
same,normalized growth,"locus YBR009C, strain hhf1, active compounds read low",0.985
same,normalized growth,"locus YBR021W, strain FUR4, active compounds read low",1
same,normalized growth,"locus YBR023C, strain chs3, active compounds read low",0.983
same,normalized growth,"locus YBR171W, strain sec66, active compounds read low",0.992
same,normalized growth,"locus YBR229C, strain ROT2, active compounds read low",0.984
same,normalized growth,"locus YBR231C, strain swc5, active compounds read low",1.01
same,normalized growth,"locus YBR279W, strain paf1, active compounds read low",0.998
same,normalized growth,"locus YCL011C, strain gbp2, active compounds read low",1
same,normalized growth,"locus YCL016C, strain dcc1, active compounds read low",0.988
same,normalized growth,"locus YCL029C, strain bik1, active compounds read low",0.981
same,normalized growth,"locus YCL061C, strain MRC1, active compounds read low",0.991
same,normalized growth,"locus YCL069W, strain vba3, active compounds read low",0.995
same,normalized growth,"locus YCR088W, strain abp1, active compounds read low",0.999
same,normalized growth,"locus YDL005C, strain med2, active compounds read low",0.987
same,normalized growth,"locus YDL035C, strain GPR1, active compounds read low",0.979
same,normalized growth,"locus YDL040C, strain nat1, active compounds read low",0.99
same,normalized growth,"locus YDL074C, strain BRE1, active compounds read low",1.04
same,normalized growth,"locus YDL101C, strain DUN1, active compounds read low",0.987
same,normalized growth,"locus YDL134C, strain PPH21, active compounds read low",0.974
same,normalized growth,"locus YDL185W, strain tfp1, active compounds read low",0.982
same,normalized growth,"locus YDL192W, strain arf1, active compounds read low",0.986
same,normalized growth,"locus YDR001C, strain nth1, active compounds read low",1
same,normalized growth,"locus YDR069C, strain doa4, active compounds read low",0.979
same,normalized growth,"locus YDR101C, strain arx1, active compounds read low",0.988
same,normalized growth,"locus YDR137W, strain rgp1, active compounds read low",0.82 (active)
same,normalized growth,"locus YDR150W, strain NUM1, active compounds read low",1.01
same,normalized growth,"locus YDR159W, strain sac3, active compounds read low",0.978
same,normalized growth,"locus YDR162C, strain NBP2, active compounds read low",0.997
same,normalized growth,"locus YDR195W, strain ref2",1.05
same,normalized growth,"locus YDR297W, strain sur2, active compounds read low",0.993
same,normalized growth,"locus YDR318W, strain mcm21, active compounds read low",0.976
same,normalized growth,"locus YDR334W, strain swr1, active compounds read low",1.01
same,normalized growth,"locus YDR335W, strain msn5, active compounds read low",1
same,normalized growth,"locus YDR388W, active compounds read low",0.992
same,normalized growth,"locus YDR392W, strain spt3, active compounds read low",0.828
same,normalized growth,"locus YDR502C, strain sam2, active compounds read low",0.984
same,normalized growth,"locus YEL003W, strain gim4, active compounds read low",0.967
same,normalized growth,"locus YEL037C, strain rad23, active compounds read low",0.983
same,normalized growth,"locus YEL061C, strain CIN8 (second series), active compounds read low",1
same,normalized growth,"locus YEL061C, strain CIN8, active compounds read low",1.01
same,normalized growth,"locus YER015W, strain faa2, active compounds read low",1.01
same,normalized growth,"locus YER016W, strain bim1, active compounds read low",0.993
same,normalized growth,"locus YER110C, active compounds read low",0.999
same,normalized growth,"locus YER111C, strain swi4, active compounds read low",0.997
same,normalized growth,"locus YER155C, strain BEM2 (second series), active compounds read low",0.997
same,normalized growth,"locus YER155C, strain BEM2, active compounds read low",0.99
same,normalized growth,"locus YER167W, strain BCK2, active compounds read low",0.991
same,normalized growth,"locus YFR010W, strain ubp6, active compounds read low",0.991
same,normalized growth,"locus YGL078C, strain dbp3, active compounds read low",0.989
same,normalized growth,"locus YGL086W, strain mad1, active compounds read low",1
same,normalized growth,"locus YGL167C, strain pmr1, active compounds read low",0.995
same,normalized growth,"locus YGL173C, strain kem1, active compounds read low",0.979
same,normalized growth,"locus YGL227W, strain vid30, active compounds read low",1.01
same,normalized growth,"locus YGL240W, strain doc1, active compounds read low",0.991
same,normalized growth,"locus YGL248W, strain PDE1, active compounds read low",0.993
same,normalized growth,"locus YGL253W, strain hxk2, active compounds read low",0.995
same,normalized growth,"locus YGR135W, strain pre9, active compounds read low",0.975
same,normalized growth,"locus YGR229C, strain SMI1, active compounds read low",1.01
same,normalized growth,"locus YGR252W, strain gcn5, active compounds read low",1.06
same,normalized growth,"locus YHR013C, strain ard1, active compounds read low",1.01
same,normalized growth,"locus YHR027C, strain rpn1, active compounds read low",1.01
same,normalized growth,"locus YHR030C, strain SLT2, active compounds read low",0.995 and 0.955
same,normalized growth,"locus YHR079C, strain IRE1 (second series), active compounds read low",0.979
same,normalized growth,"locus YHR079C, strain IRE1, active compounds read low",0.955
same,normalized growth,"locus YHR094C, strain hxt1, active compounds read low",1
same,normalized growth,"locus YHR129C, strain ARP1, active compounds read low",0.996
same,normalized growth,"locus YHR142W, strain chs7, active compounds read low",0.997
same,normalized growth,"locus YHR200W, strain rpn10, active compounds read low",0.984
same,normalized growth,"locus YIL066C, strain RNR3, active compounds read low",0.995
same,normalized growth,"locus YIL073C, strain SPO22, active compounds read low",0.944
same,normalized growth,"locus YIL125W, strain kgd1, active compounds read low",0.998
same,normalized growth,"locus YIR030C, strain dcg1, active compounds read low",0.982
same,normalized growth,"locus YJL092W, strain hpr5, active compounds read low",0.998
same,normalized growth,"locus YJL095W, strain BCK1 (second series), active compounds read low",1.01
same,normalized growth,"locus YJL095W, strain BCK1, active compounds read low",0.988 and 0.951
same,normalized growth,"locus YJL115W, strain asf1, active compounds read low",1
same,normalized growth,"locus YJL129C, strain trk1, active compounds read low",0.986
same,normalized growth,"locus YJL134W, strain LCB3, active compounds read low",0.995
same,normalized growth,"locus YJL154C, strain vps35, active compounds read low",0.993
same,normalized growth,"locus YJL164C, strain tpk1, active compounds read low",0.988
same,normalized growth,"locus YJL166W, strain qcr8, active compounds read low",0.991
same,normalized growth,"locus YJL168C, strain set2, active compounds read low",0.99
same,normalized growth,"locus YJL187C, strain SWE1 (second series), active compounds read low",0.988
same,normalized growth,"locus YJL187C, strain SWE1, active compounds read low",0.997
same,normalized growth,"locus YJR043C, strain POL32, active compounds read low",1.01

# — PubChem BioAssay AID1159580 (chemical genetic matrix, 2015)
